# The panel holds about 83,000 compounds, 20% with a hit somewhere; the sample as a whole holds those more often.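 Single-concentration screen, 48 h exposure, 96-well plates. Endpoint: percent growth. Below 10 = active.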 Activity calls are given as the source filed them.
# Experiments:
# Assay in all cases: NCI-60 one-dose screen, 48 h (100 = growth as untreated, 0 = no growth, -100 = all killed)
# DU-145 prostate = details: 10 µM unless noted
# K-562 leukemia = details: 10 µM unless noted
# MALME-3M melanoma = details: 10 µM unless noted
# RXF 393 renal = details: 10 µM unless noted
# SF-295 CNS = details: 10 µM unless noted
# UACC-257 melanoma = details: 10 µM unless noted
# M14 melanoma = details: 10 µM unless noted
# SK-MEL-5 melanoma = details: 10 µM unless noted
# UACC-62 melanoma = details: 10 µM unless noted
# SK-MEL-2 melanoma = details: 10 µM unless noted
# A498 renal = details: 10 µM unless noted
# HL-60(TB) leukemia = details: 10 µM unless noted
# CCRF-CEM leukemia = details: 10 µM unless noted
# OVCAR-4 ovarian = details: 10 µM unless noted
# IGROV1 ovarian = details: 10 µM
# OVCAR-3 ovarian = details: 10 µM unless noted
# BT-549 breast = details: 10 µM
# HCC-2998 colon = details: 10 µM unless noted
# LOX IMVI melanoma = details: 10 µM unless noted
# SR leukemia = details: 10 µM
Structure (SMILES),growth (DU-145 prostate),growth (K-562 leukemia),growth (MALME-3M melanoma),growth (RXF 393 renal),growth (SF-295 CNS),growth (UACC-257 melanoma),growth (M14 melanoma),growth (SK-MEL-5 melanoma),growth (UACC-62 melanoma),growth (SK-MEL-2 melanoma),growth (A498 renal),growth (HL-60(TB) leukemia),growth (CCRF-CEM leukemia),growth (OVCAR-4 ovarian),growth (IGROV1 ovarian),growth (OVCAR-3 ovarian),growth (BT-549 breast),growth (HCC-2998 colon),growth (LOX IMVI melanoma),growth (SR leukemia)
C/C(=C\C(=O)O[C@H]1[C@@H]2[C@H](C)CC[C@H]2[C@]2(C)O[C@@]1(C1CCCCC1)C[C@H]2OC(=O)CO)c1ccccc1,66.1% (inactive),23.2% (inactive),64.4% (inactive),-10.1% (active),50.5% (inactive),44.2% (inactive),47.4% (inactive),71.7% (inactive),63.2% (inactive),55.8% (inactive),-83% (active),-27.8% (active),7.86% (active),38.5% (inactive),71.1% (inactive),44.4% (inactive),-6.37% (active),25.9% (inactive),–,–
O=C1NC(=O)C(=Cc2cn(Cc3ccccc3)c3ccccc23)C(=O)N1,100% (inactive),63.5% (inactive),109% (inactive),86.9% (inactive),37.2% (inactive),34.2% (inactive),–,101% (inactive),40.6% (inactive),105% (inactive),-72.6% (active),96.3% (inactive),98.1% (inactive),68.3% (inactive),-26.7% (active),72.6% (inactive),77.6% (inactive),70.2% (inactive),83.4% (inactive),71.4% (inactive)
COc1cc(N(CCCl)CCCl)ccc1C=Nc1ccccc1C(=O)O,104% (inactive),95% (inactive),–,102% (inactive),98% (inactive),91% (inactive),98.2% (inactive),97.4% (inactive),96.4% (inactive),113% (inactive),66.3% (inactive),94.8% (inactive),97.5% (inactive),104% (inactive),84.1% (inactive),97.8% (inactive),106% (inactive),88.2% (inactive),101% (inactive),84.1% (inactive)
CCN(CC)CCOc1c(C(C)C)cccc1C(C)C,–,111% (inactive),107% (inactive),112% (inactive),93.8% (inactive),94.8% (inactive),99.2% (inactive),101% (inactive),99.5% (inactive),96.9% (inactive),82.1% (inactive),107% (inactive),102% (inactive),99.3% (inactive),101% (inactive),107% (inactive),123% (inactive),102% (inactive),99.5% (inactive),-1.29% (active)
CCOC(=O)Nc1cc(Cl)c([N+](=O)[O-])c(NC(=O)OCC)n1,107% (inactive),8.75% (active),99.3% (inactive),99.3% (inactive),101% (inactive),88.8% (inactive),84.8% (inactive),91.8% (inactive),82.6% (inactive),74.6% (inactive),93.1% (inactive),38.2% (inactive),33.1% (inactive),112% (inactive),55.6% (inactive),103% (inactive),94.6% (inactive),103% (inactive),61.5% (inactive),-22.8% (active)
C=CC(O)CN1CC1CC (configuration not stated),108% (inactive),101% (inactive),110% (inactive),115% (inactive),102% (inactive),88.6% (inactive),96.5% (inactive),115% (inactive),92.6% (inactive),–,89.5% (inactive),101% (inactive),116% (inactive),112% (inactive),108% (inactive),111% (inactive),93.5% (inactive),96.2% (inactive),92.6% (inactive),89.9% (inactive)
Nc1ccc([N+](=O)[O-])c2c1Oc1ccccc1O2,93.1% (inactive),113% (inactive),121% (inactive),49.5% (inactive),85.1% (inactive),101% (inactive),106% (inactive),96.7% (inactive),81.7% (inactive),102% (inactive),72.9% (inactive),-17.4% (active),91.2% (inactive),94.5% (inactive),28% (inactive),88.3% (inactive),87% (inactive),108% (inactive),103% (inactive),–
O=c1[nH]c2cc(Cl)ccc2n1C1CCN(CCCC(c2ccc(F)cc2)c2ccc(F)cc2)CC1,-0.502% (active),-59.9% (active),-1.17% (active),30.5% (inactive),-27.6% (active),-81.4% (active),-52.2% (active),-80.9% (active),39.7% (inactive),16.8% (inactive),-90.2% (active),-70.7% (active),-39.3% (active),56.6% (inactive),–,-99.6% (active),78.4% (inactive),-63.4% (active),-91.9% (active),16.2% (inactive)

# Reference: PubChem BioAssay (NCI)
